# Out of some 360,000 compounds screened, about 6,000 (1.7%) were called active. About 8% were inconclusive and are not listed. The sample holds actives, similar compounds and a random draw of the others, so the mix is not that of the screen. Values without a mark were called inactive. Calls come from the whole dose curve; as a rule, active = well fitted cell-killing curve with a large enough effect; inconclusive = small, poorly fitted or top-dose-only effect, or effect the other way; inactive = flat fitted curve, though single readings scatter.
# Test: qHTS for induction of synthetic lethality in tumor cells producing 2HG: qHTS for the HT-1080-NT fibrosarcoma cell line;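 note: NT is the 2HG producing partner of a matched IDH1 knockdown line; nearly all actives have a fitted effect of over 55% in size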;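 for activity, negative = less viability: 0% = DMSO-treated cells and -100% = media-only wells without cells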
# Conditions: HT-1080-NT fibrosarcoma viability, CellTiter-Glo ATP luminescence, 48 h; series mostly up to 46.1 µM; activity, negative = less viability: at the top concentration
# Summary of the method: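 Fibrosarcoma NT cells, 750 per well in 5% FBS RPMI, were exposed to compound for 48 hours. Viability: CellTiter-Glo luminescence.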
# Potency is the fitted concentration of half-maximal effect.
SMILES,"activity, negative = less viability",Potency
O=c1cc(CN2CCCCCCC2)c2c(ccc3ccccc32)o1,22.8%,–
CN(C)CCCOc1ccc(-c2ccc3nccn3c2)cn1,17.2%,–
CCOC(=O)C1=C(c2ccc(OC)cc2)C(=O)c2ccccc2C1=O,–,5.8 µM (active)
CC(C)Nc1ncnc2c1ncn2[C@H]1CN(Cc2ccncc2)C[C@@H](CO)O1,13.7%,–
CCOc1ccc2[nH]c(=O)c(CN(Cc3nnnn3Cc3ccccc3)CC3CCCO3)cc2c1 (stereo not drawn),–,6.31 µM (active)
COc1ccccc1CN1CCN(C(c2ccccc2)c2ccccc2)CC1,-20.9%,–
COC(=O)N(NC(=O)C(O)(C(C)C)C(C)C)c1ccccc1,18.4%,–
Clc1ccc(-c2cc(C3CCNCC3)[nH]n2)c(Cl)c1,–,23.1 µM (active)
O=c1c2c3c(sc2n(CCN2CCCC2)c(=O)n1Cc1ccccc1)CCCCC3,-1.98%,–
O=S(=O)([N-]c1nc2ccccc2nc1-[n+]1ccc(Cc2ccccc2)cc1)c1ccc(Br)s1,–,14.6 µM (active)
COc1ccc(CN2C[C@H]3CON(C)[C@H]3C[C@H]2c2ccc(-c3cccc(F)c3)cc2)cc1,-27.7%,–
Cc1ccccc1C(OCC(O)CN1CCCCC1CCO)c1ccccc1 (stereo not drawn),-27.5%,–
C#CCNC(=O)C[C@@H]1C[C@@]2(C(=O)OCC)CCCC=C2N(Cc2ccco2)C1=O,16.7%,–
COc1cccc(-c2cc3nc(NCc4ccccc4OC)n(C)c(=O)c3s2)c1,2.39%,–
O=C(Cn1c(-c2cscn2)nc2ccccc21)Nc1ccc(Cl)cc1,-23.1%,–
Cn1c(=N)n(CC(O)c2ccccc2)c2ccccc21 (stereo not drawn),-3.88%,–
CN(C)CCNC(=O)Nc1cccc(Cl)c1Cl,-8.51%,–
CS(=O)(=O)Nc1ccc(C2=NN(S(C)(=O)=O)C(c3cccs3)C2)cc1 (stereo not drawn),3.27%,–
Cc1ccc(NC(=O)COC(=O)CN2CCSC2=O)cc1F,2.14%,–
O=C(NCC1CCN(Cc2ccccc2Cl)CC1)Nc1cccc(Cl)c1,-26.3%,–
COc1ccc(Oc2c(Cl)cnn(-c3ccccc3)c2=O)cc1,–,18.4 µM (active)
O=C(COC(=O)Cc1ccc(Cl)cc1Cl)NCc1ccco1,0.36%,–
CC1(C)OC(=O)C2=C(CC(c3ccccc3)OC2CCc2ccccc2)O1 (stereo not drawn),-19.5%,–
CC[C@@H]1Cc2cc(O)ccc2C2=C1c1ccc(O)cc1C[C@H]2CC,–,18.4 µM (active)
CCOc1cc(/C=N/Nc2cc(C)nc3ccc(C)cc23)ccc1O,-1.31%,–

SMILES,"activity, negative = less viability",Potency
O=C(Nc1ccc(C(=O)N2CCOCC2)cc1)Nc1cccc(C(F)(F)F)c1,3.58%,–
CCc1ccccc1NC(=O)CN1CCN(C(=O)c2cc(C3CC3)nn2-c2ccccc2)CC1,4.23%,–
O=C(COC(=O)c1ccc(S(=O)(=O)N2CCCCCC2)cc1)Nc1ccccc1C(F)(F)F,-0.234%,–
COc1cc(C)c(CN2CCN(C(=O)CCC(=O)c3ccc(C)s3)CC2)cc1OC,0.481%,–
Cc1ccnc(SC2CC(=O)N(c3ccccc3)C2=O)n1 (stereo not drawn),-0.41%,–
Cc1cccc(C=CC(=O)c2ccc(Cl)cc2)c1,-8.49%,–
Cn1nc(N)c2ncc(C(Cl)(Cl)Cl)nc21,-11.6%,–
CCCCCCN1CCN(C2CN(Cc3cn(Cc4ccc(F)cc4)nn3)S(=O)(=O)C2)CC1 (stereo not drawn),0.0762%,–
Cc1ccccc1NC(=O)NCC1CCN(Cc2cccc(Cl)c2)CC1,-6.74%,–
COc1cc(C(=O)N(C)Cc2cccc(OC)c2OC)ccc1OCC(=O)Nc1cccc(C(F)(F)F)c1,–,8.2 µM (active)
O=S1(=O)CC(N2CCC(Cc3ccccc3)CC2)CN1Cc1ccccc1 (stereo not drawn),2.96%,–
COC(=O)CCCCC1=CCC2C(=O)C=C(O)C2C1 (stereo not drawn),6.86%,–
O=c1[nH]c(N2CCN(Cc3ccc4c(c3)OCO4)CC2)nc2c1CCCC2,15.1%,–
Cc1nnc(OCC(=O)NCCC2=CCCCC2)c2ccccc12,17.4%,–
COCCCNC(=O)c1cccc2c(-c3ccc(O)c(OC)c3)coc12,-6.37%,–
CN1CCN(CCCCOc2cccc3ccccc23)CC1,-3.37%,–
COC(=O)[C@]12CCCCC=C1N(CCC1=CCCCC1)C(=O)[C@H](CC(=O)N1CCSCC1)C2,-10.5%,–
CCCOC(=O)c1[nH]c2c(c1C)C(=O)CC(c1cccs1)C2 (stereo not drawn),–,1.3 µM (active)
CC1CCC2(CC1)NC(=O)N(CC(=O)NCc1ccco1)C2=O (stereo not drawn),-3.13%,–
COc1ccc(Nc2cc(C)nc(-n3nc(C)cc3C)n2)cc1,–,1.12 µM (active)
CCCOc1ccc(C2NC(=O)NC(c3ccccc3)=C2C(C)=O)cc1OCC (stereo not drawn),6.35% [at 9.24 µM],–
CN(C)C(CNC(=O)c1cc2ccccc2o1)c1ccccc1 (stereo not drawn),-8.25%,–
O=S1(=O)CC(N2CCSCC2)CN1Cc1cn(Cc2cccc(Cl)c2)nn1 (stereo not drawn),18.5%,–
COc1ccccc1-n1c(SCC(=O)Nc2ccc(Cl)cc2)nc(O)c(Cc2ccccc2)c1=O,-8.27%,–
CC(C)(O)C#Cc1ccc(CN2CCC(CO)(CCc3ccccc3)CC2)cc1,-5.63%,–

SMILES,"activity, negative = less viability",Potency
COc1ccc(CN2C(=O)C(CC(=O)NCc3cccc4ccccc34)CC(C(=O)N3CCOCC3)=C2C)cc1 (stereo not drawn),-1.78%,–
COc1ccc(OCC(O)CN(C)C(=O)C(C)Oc2ccccc2)cc1 (stereo not drawn),-4.49%,–
CCOc1ccccc1NC(=O)Cn1ncc2ccc([N+](=O)[O-])cc21,-2.56%,–
Oc1c(Cl)cc(Cl)c(Cl)c1Cc1c(O)c(Cl)cc(Cl)c1Cl,–,5.8 µM (active)
COc1ccc(C(O)C(O)(C(=O)OC(C)C)c2ccc(C)cc2)cc1 (stereo not drawn),6.51%,–
CCCc1nc2ccccc2n1C(C)C(=O)NC(C)(C)C (stereo not drawn),10.5%,–
CCn1cc(CN2CCC(n3nccc3NC(=O)CCCc3ccccc3)CC2)c(C)n1,-1.72%,–
CC(=O)Nc1cnc(-c2ccc(O)cc2C)cn1,11.8%,–
Clc1cccc(N=C2NN=C(c3ccc4c(c3)OCCO4)CS2)c1,–,10 µM (active)
CN1OC[C@@H]2CN[C@H](c3ccc(-c4ccccc4)cc3)C[C@@H]21,-11.5%,–
C[C@H]1COc2cc(N3CCSCC3)ccc2S(=O)(=O)N1,17.1%,–
CCOC(=O)N1CCN(C(=O)C[C@@H]2C[C@@]3(C(=O)OC)CCCCC=C3N(CCC3=CCCCC3)C2=O)CC1,-17.7%,–
CC(C)CCC(=O)Nc1cc(S(=O)(=O)N2CCOCC2)ccc1N1CCCC1,4.49%,–
CCOC(=O)N(C)c1c(CC)nc2c(OCc3ccccc3C(=O)OC)cccn12,-10.3%,–
CC(C)C[C@@H]1Cc2[nH][nH]c(=O)c2[C@H](CCc2ccccc2)O1,-14.8%,–
COC(=O)Cn1cc(/C=C/[N+](=O)[O-])c2ccccc21,–,18.4 µM (active)
CCCCCCNC(=O)O[C@H]1CN(C(=O)OC(C)C)N(C(=O)OC(C)C)[C@@H]2CN(S(=O)(=O)c3ccc(C)cc3)C[C@]12O,–,20.6 µM (active)
CC1(C(=O)Nc2cccc3c2CCCC3)CCN1C(=O)CCc1ccc(Cl)cc1Cl (stereo not drawn),-25.8%,–
c1ccc(-c2nnc(N3CCOCC3)c3ccccc23)cc1,0.217%,–
CCc1nc2c(OCCOc3ccccc3)cccn2c1N(C)C(=O)c1cccs1,12.8%,–
Cc1cc(Cl)ccc1-c1nc(NCCN(C)C)nc2ccsc12,–,20.6 µM (active)
CCCCN1C(=O)C(CC(=O)NC(c2ccccc2)c2ccccc2)CC(C(=O)N2CCOCC2)=C1C (stereo not drawn),7.54%,–
Cc1ccc(O)c(CNc2nc3ccccc3[nH]2)c1,-12.6%,–
O=C(NCc1ccccc1Cl)c1csc([C@@H]2O[C@H](CO)[C@@H](O)[C@H]2O)n1,6.23%,–
O=C(COc1cccc(Cl)c1)NCc1ccccc1,5.28%,–

SMILES,"activity, negative = less viability",Potency
OC[C@@H]1CN(Cc2cccs2)C[C@H](n2cnc3c(NC4CCCC4)ncnc32)O1,9.57%,–
CC[C@@H]1CC2=C(C(=O)OC(C)(C)O2)[C@@H](CC)O1,20.4%,–
CN(C)CCNC(=O)c1cccc(-c2cnc3c(NC=O)cc(-c4cccc(C(F)(F)F)c4)cn23)c1,–,20.6 µM (active)
CC1=C(C(=O)N(C)C)CC(CC(=O)NCCN2CCOCC2)C(=O)N1Cc1ccccc1 (stereo not drawn),13%,–
CC(CN1CCOCC1)OC(=O)c1ccc(Cl)cc1Cl (stereo not drawn),-1.94%,–
COc1cc(C(=O)OCCCN2CCOCC2)cc(OC)c1OC,12.7%,–
CC(=O)NN=C(C)c1ccc(NC(=O)C2CC2)cc1,-2.35%,–
CN1CN(C)c2ccc([N+](=O)[O-])c3cccc1c23,-4.95%,–
CCOc1ccc(CCN2C(=O)c3cccnc3C2=O)cc1OCC,17.8%,–
CCc1nc2c(OCCOc3ccc(F)cc3)cccn2c1N(C)C(=O)c1ccccc1F,-10.6%,–
O=C(Nc1ccc(Cl)cn1)c1ccccc1-c1ccccc1,6.68%,–
C/C(=N\Nc1ccc(Cl)nn1)c1ccccc1O,–,0.731 µM (active)
CCN(CC(=O)Nc1ccc(NC(C)=O)cc1)C(=O)C1CC(=O)N(c2ccc3c(c2)OCCO3)C1 (stereo not drawn),4.08%,–
Cc1ccccc1-c1nc(NC(C)C)nc2cc(-c3ccccc3)sc12,-0.193%,–
CC(=O)Nc1cccc(-c2cc(NC=O)c3ncc(-c4ccc(F)c(Cl)c4)n3c2)c1,–,18.4 µM (active)
COC(=O)[C@]12CCCCC=C1N(Cc1ccc3c(c1)OCO3)C(=O)[C@H](CC(=O)N1CCOCC1)C2,8.8%,–
O=c1[nH]c(CCl)nc2cc(-c3ccc(Cl)cc3)sc12,–,16.4 µM (active)
CCCS(=O)(=O)NC(=O)C1(C)CCCN(C(=O)c2cc(C)on2)C1 (stereo not drawn),23.2%,–
O=C(c1ccc2c(=O)n(Cc3ccco3)c(=S)[nH]c2c1)N1CCCC1,17.1%,–
Brc1ccc2nc(-c3ccccc3)c(Cc3ccccc3)n2c1,17.3%,–
Cc1cccc(-c2cnc(C(O)c3ccc4ccccc4c3)[nH]2)c1 (stereo not drawn),-10.5%,–
COc1ccc(CC(NC(C)=O)C(=O)NC2CCN(C(=O)C3CC3)CC2)cc1OC (stereo not drawn),21%,–
COc1ccc2c(c1OC)C(=O)OC2Nc1nc(-c2ccccc2)cs1 (stereo not drawn),–,18.4 µM (active)

# From PubChem BioAssay AID686970 (National Center for Advancing Translational Sciences (NCATS), 2013)
